Our source for the composite z-score values is PubChem BioAssay.

This test in a line: small-molecule microarray binders of probe aDKK1, primary screen, biochemical, biotinylated probe, 635/667 nm fluorescence (AID 1099).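 Also: score merges 667nm spot fluorescence with signal to noise across triplicate slides; reference of the scale not given here.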 The note with it: higher = more signal.
As for `CO[C@H]1COC(=O)CC=C[C@H](C)[C@@H](OC)COC(=O)[C@@H](C)NC(=O)CC=C[C@@H]1C`, the composite z-score is -0.377.

Regarding `CCOC(=O)[C@H](Cc1ccccc1)NC(=O)OC1CC(CCC2CC(CC)=NO2)OC2(CCCC(COC(=O)NCCC(C)C)O2)C1` (stereo partly specified), the composite z-score was -0.246.

`CC(C)CON=C1C[C@@H](O)[C@@H](O)[C@@H]2[C@@H]3C(=O)N(c4ccc(F)cc4F)C(=O)[C@@H]3CC[C@H]12`: the composite z-score is -0.212.

As for `CC(C)(C)N1C(=O)[C@H]2[C@H]3[C@H](O)[C@H](O)CC(=NO[C@@H]4O[C@H](CO)[C@@H](O)[C@H](O)[C@H]4O)[C@H]3CC[C@H]2C1=O`, the composite z-score is -0.215.

`COC(=O)C=CCCc1coc(C=CCNC(=O)OC)n1` returned a composite z-score of 0.161.

Regarding `Cc1ccc(S(=O)(=O)OC[C@H]2CN3[C@H](c4ccc(Br)cc4)[C@@H](C)CC[C@H]3C(=O)O2)cc1`, the composite z-score was -0.285.

As for `CO[C@@H]1COC(=O)[C@@H](C)NC(=O)CC=C[C@@H](C)[C@H](NS(=O)(=O)c2ccc(C)cc2)COC(=O)[C@H](C)NC(=O)CC=C[C@H]1C`, the composite z-score was -0.629.

Regarding `COC(=O)[C@H](C)NC(=O)CCC1CC(OC(=O)NCc2ccc3c(c2)OCO3)CC2(CCCC(COC(=O)NCC3CCCCC3)O2)O1` (stereo partly specified), the composite z-score was -0.21.

As to `C#CCCCON=C1C[C@@H](O)[C@@H](O)[C@@H]2[C@@H]3C(=O)N(C(C)(C)C)C(=O)[C@@H]3CC[C@H]12`, the composite z-score is 0.765.

`CCOC(=O)NN=C1C[C@@H](O)[C@@H](O)[C@@H]2[C@@H]3C(=O)N(C(C)(C)C)C(=O)[C@@H]3CC[C@H]12` displayed a composite z-score of 0.0171.

On to `C[C@H]1COC(=O)[C@@H]2CCCN2C(=O)[C@@H](C)COC(=O)[C@H](Cc2ccccc2)NC1=O`, for which the composite z-score was -0.275.

`CCOC(=O)NN=C1C[C@@H](O)[C@@H](O)[C@@H]2[C@@H]3C(=O)N(c4cccc(Oc5ccccc5)c4)C(=O)[C@@H]3CC[C@H]12` gave a composite z-score of 0.104.

With `CCOC(=O)C1=NO[C@@]2(C=C(Br)C3(OCCCO3)[C@H]3O[C@H]32)C1`, the composite z-score is -0.042.

For the molecule `CO[C@@H]1COC(=O)[C@H](CCSC)NC(=O)CC=C[C@@H](C)COC(=O)CCC[C@H]1C`, the composite z-score is -0.374.

Take `CCOC(=O)[C@H](Cc1ccccc1)NC(=O)CCC1CC(OC(=O)NCc2cccc3ccccc23)CC2(CCCC(COC(=O)NCCC(C)C)O2)O1` (stereo partly specified): the composite z-score is -0.295.

Take `CC[C@@H](c1ccccc1)n1c(=O)n2n(c1=O)[C@H]1[C@H](O)[C@@H]3O[C@@H]3C(=O)[C@H]1CC2`: the composite z-score is -0.245.

For the molecule `CCc1cc2c(nc1CC)CCN(CCC(C)=NO[C@H](C)c1cn([C@H](CO)Cc3ccccc3)nn1)C2`, the composite z-score was -0.144.

Turning to `CCOC(=O)[C@H](CC(C)C)NC(=O)CCC1CC(OC(=O)NCc2ccc3c(c2)OCO3)CC2(CCCC(COC(=O)NCC(c3ccccc3)c3ccccc3)O2)O1` (stereo partly specified), the composite z-score is -0.445.

Molecule `CCOC(=O)CCN1C(=O)[C@H]2[C@H]3[C@H](O)[C@H](O)CC(=NOCC(C)C)[C@H]3CC[C@H]2C1=O` had a composite z-score of 0.16.

For `O=C1[C@H]2[C@H]3[C@H](O)[C@H](O)CC(=NOCc4ccccc4)[C@@H]3CC[C@H]2C(=O)N1C[C@@H]1CCCO1`, the composite z-score is -0.168.

In the case of `CCOC(=O)[C@H](CC(C)C)NC(=O)CCC1CC(OC(=O)NCc2cccc3ccccc23)CC2(CCCC(COC(=O)NCC3CCCCC3)O2)O1` (stereo partly specified), the composite z-score is -0.11.

`CC(C)=CCCC(C)=CCON=C1C[C@@H](O)[C@@H](O)[C@@H]2[C@@H]3C(=O)N(c4cccc(Oc5ccccc5)c4)C(=O)[C@@H]3CC[C@@H]12` returned a composite z-score of 0.132.

Regarding `O=C1[C@H]2[C@H]3[C@H](O)[C@H](O)CC(=NOC[C@@H](O)COCc4ccco4)[C@H]3CC[C@H]2C(=O)N1c1ccc(F)cc1F`, the composite z-score was 0.0973.

As to `COc1ccc(O[C@@H]2[C@H](O)CO[C@H]2C=Cc2ccccc2)cc1`, the composite z-score is -0.274.

For the molecule `COC(=O)[C@@H]1CC[C@H](C)[C@@H](c2ccc(C)cc2)N1C(=O)c1ccc(C=NO[C@@H]2O[C@H](COC(C)=O)[C@@H](OC(C)=O)[C@H](OC(C)=O)[C@H]2OC(C)=O)cc1`, the composite z-score is -0.254.

Turning to `CO[C@H]1COC(=O)[C@H](C)NC(=O)[C@@H](C)COC(=O)[C@H]2CCCN2C(=O)CC=C[C@H]1C`, the composite z-score was -0.377.

For `CC(C)=CCCC(C)=CCON=C1C[C@@H](O)[C@@H](O)[C@@H]2[C@@H]3C(=O)N(c4ccc(F)cc4F)C(=O)[C@@H]3CC[C@H]12`, the composite z-score is -0.016.

For the molecule `COc1cc(O)c(C(=O)C=Cc2ccc3c(c2)OCO3)c(OC)c1`, the composite z-score was -0.323.

Turning to `COc1ccc(O[C@H]2C=C[C@@H](c3ccccc3)O[C@@H]2CON=C2[C@H]3CCn4c(=O)n(-c5ccccc5)c(=O)n4[C@H]3[C@H](O)[C@@H]3O[C@H]23)cc1`, the composite z-score came out at 0.214.

For `COc1ccc(COC(=O)NN=C2C[C@@H](O)[C@@H](O)[C@@H]3[C@@H]4C(=O)N(Cc5ccccc5)C(=O)[C@@H]4CC[C@H]23)cc1`, the composite z-score amounted to 0.743.

With `CO[C@H]1COC(=O)[C@@H](C)COC(=O)[C@@H](OCc2ccccc2)C=C[C@@H]1C`, the composite z-score was -0.439.

`COc1ccc(O[C@H]2C=C[C@@H](c3ccccc3)O[C@@H]2CON=C(C)CCN2CCc3nc(-c4ccccc4)c(-c4ccccc4)cc3C2)cc1`: the composite z-score was -0.259.

Consider `CCN1C(=O)[C@H]2[C@H]3[C@H](O)[C@H](O)CC(=O)[C@H]3CC[C@H]2C1=O`, for which the composite z-score was -0.106.

Regarding `CCCNC(=O)OC[C@H]1O[C@H](CCON=C(C)C)C=C[C@@H]1Oc1ccc(OC)cc1`, the composite z-score turned out to be 0.325.

Consider `CCOC(=O)NN=C1C[C@@H](O)[C@@H](O)[C@@H]2[C@@H]3C(=O)N(c4ccc(F)cc4F)C(=O)[C@@H]3CC[C@@H]12`, for which the composite z-score is -0.132.

Turning to `C[n+]1ccc(-c2ccc(CO)cc2)cc1`, the composite z-score turned out to be 0.116.
